Test results published in PubChem BioAssay AID1376 (SRMLSC, 2008).
The campaign covered roughly 220,000 compounds. About 530 (0.24%) were called active. The sample holds actives, similar compounds and a random draw of the others, so the mix is not that of the screen. Entries with a potency or affinity are not part of this list. Values without a mark were called inactive. Rule as the data show it: active = inhibition above about 13%; inconclusive = no clear call, values can overlap the other calls; inactive = below that.

Molecular target: Bifunctional protein GlmU (Mycobacterium tuberculosis (strain ATCC 25618 / H37Rv)) (UniProt P9WMN3)
Sequence (P9WMN3 whole entry, looked up): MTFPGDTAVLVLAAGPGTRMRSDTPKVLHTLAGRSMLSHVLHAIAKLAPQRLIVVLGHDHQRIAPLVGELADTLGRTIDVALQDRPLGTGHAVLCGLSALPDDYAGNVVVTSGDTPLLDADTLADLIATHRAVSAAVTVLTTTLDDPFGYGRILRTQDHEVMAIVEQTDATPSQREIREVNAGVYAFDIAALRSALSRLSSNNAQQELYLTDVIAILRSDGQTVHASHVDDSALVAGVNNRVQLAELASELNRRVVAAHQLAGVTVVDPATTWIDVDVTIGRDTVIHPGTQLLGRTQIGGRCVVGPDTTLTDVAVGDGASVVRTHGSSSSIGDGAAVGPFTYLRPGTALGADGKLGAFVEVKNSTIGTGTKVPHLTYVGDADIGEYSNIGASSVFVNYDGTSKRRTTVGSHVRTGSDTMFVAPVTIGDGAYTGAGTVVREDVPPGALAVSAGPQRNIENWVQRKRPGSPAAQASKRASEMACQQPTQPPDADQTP
Assay: inhibition of mycobacterial GlmU enzyme – biochemical, glucosamine-1-phosphate acetyltransferase (AID 1376);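 also: 0% = complete reaction with vehicle and 100% = reaction without substrate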
Settings: M. tuberculosis GlmU acetyltransferase enzyme assay; stronger effect = higher value;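 tested at 30 µM in the primary screen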

Row | SMILES | inhibition
1 | Cc1cc(C)n2nc(C(=O)NCc3ccccc3)nc2n1 | -3.46%
2 | CNC(=O)c1nnsc1S(=O)(=O)c1ccc(Cl)cc1 | 11.5%
3 | Cn1nc(-c2ccccc2)c(CN2CCN(c3ncccn3)CC2)c1Cl | -1.97%
4 | Cc1cc(C)c(C#N)c(SCC(=O)c2ccccc2)n1 | 2%
5 | CCC(C)NS(=O)(=O)c1ccc(S(=O)(=O)N(CCc2ccc(OC)c(OC)c2)Cc2cccs2)cc1 (centres undefined) | -1.89%
6 | COc1ccc(-c2c(-c3ccc(OCC(=O)NN)cc3O)n[nH]c2C)cc1 | 4.13%
7 | O=C(NCc1ccc(C(=O)N2CCC3(CC2)OCCO3)cc1)c1ccc2c(c1)OCO2 | 18.9% (active)
8 | CCCNC(=O)Nc1ccsc1C(=O)OC | -1.89%
9 | COc1cc(C(=O)Nc2ccncc2)c([N+](=O)[O-])cc1OC | 6.59%
10 | Cc1cc(C)n2nc(SCCOc3ccccc3)nc2n1 | -0.25%
11 | Cc1cccc(Sc2c([N+](=O)[O-])ncn2C)c1 | 4.72%
12 | CN(C)S(=O)(=O)c1cccc(NC(=O)NCCCl)c1 | 8%
13 | COc1ccc(OC)c(NC(=O)CCN2CCCCCC2)c1 | -10.2%
14 | CCCn1c(SCC(=O)Nc2ccc(OCC)cc2)nnc1C(C)C | 2.8%
15 | CCOC(=O)CC1C(=O)NCCN1C(=O)Nc1ccccc1 (centres undefined) | -2.01%
16 | CCOc1cc(C2C(C(=O)OC)=C(C)N=C3SC(C)C(=O)N32)ccc1OC(C)=O (centres undefined) | -1.96%
17 | COc1ccc2[nH]c3c(N4CCc5ccccc5C4)ncnc3c2c1 | 0.43%
18 | CCCCCC(=O)c1c(C)[nH]c(C(=O)OCC)c1C | 2.82%
19 | Cc1cc(C)c2nc(SCCc3ccccc3)nc(C)c2c1 | 6.08%
20 | N#Cc1c(-c2ccccc2)nc(SCC(=O)Nc2ccccc2)[nH]c1=O | 3.28%
21 | COC(=O)CCN(C(=O)c1cccc([N+](=O)[O-])c1)c1ccccn1 | 2.81%
22 | COc1ccc(-n2c(C)cc(/C=C/c3nc(O)c([N+](=O)[O-])c(=O)[nH]3)c2C)cc1 | 10%
23 | O=C(NCC1CCCO1)c1nc2c(nnn2Cc2ccccc2Cl)c(=O)[nH]1 (centres undefined) | -1.69%
24 | CN1CCN(c2ccc([N+](=O)[O-])c(Sc3nncn3C)c2)CC1 | -2.97%
